Screening data (PubChem BioAssay)
B2AR ag = beta2AR agonists driving receptor internalization, primary screen, cell-based, FAP fluorogen, flow cytometry; response, % (concentration not given with the values); AID 504454, 2011; Beta-2 adrenergic receptor (Homo sapiens), P07550; Am2.2-beta2AR cells; 0.43% of 340,000 active;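 active means response above a set limit, near 3 SD of response in nonfluorescent compounds, cut at about 42% in these data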
TLR9-MyD88 block = inhibitors of TLR9-MyD88 association in cells, primary screen, cell-based, CHO, BLA complementation, fluorescence | Toll-like receptor 9 (Homo sapiens) + Myeloid differentiation primary response protein … | 0.21% of 340,000 active | inhibition, % at 4.98 µM | CCF4 FRET ratio | AID 504734, 2011;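 active means inhibition above the mean over all tested compounds plus 3 SD, cut at about 21% in these data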;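 further: 0% = DMSO only wells and 100% = clavulanate BLA inhibitor control wells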
TLR4-MyD88 BLA = inhibitors of TLR4-MyD88 association in cells, primary screen, cell-based, HeLa CL3-4, BLA complementation, FRET ratio | HeLa CL3-4 TLR4/MyD88 BLA complementation | AID 861, 2007 | inhibition, % at 8.4 µM | 0.18% of 200,000 active; in the data active means inhibition above about 25%;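 further: 0% = vehicle and 100% = reference inhibitor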
NOD2-RIPK2 inh = NOD2-RIPK2 binding disruptors in cells, primary screen, fluorescence, CHO cells, BLA complementation; CCF4 ratio; inhibition, % at 4.98 µM; 0.38% of 360,000 active; AID 624267, 2012; in the data active means inhibition above about 21%;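 further: 0% = vehicle only and 100% = reference blocker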
ABHD5 PLIN5 PPI = ABHD5-PLIN5 interaction inhibitors, primary screen, cell lysate, split luciferase complementation, luminescence. Split G. princeps luciferase complementation, 4 h. inhibition, % at 4 µM. 0.78% of 360,000 active. AID 602281, 2012;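 active means inhibition above the mean inhibition across every tested compound plus 3 SD, cut at about 22% in these data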;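 further: 0% = DMSO only wells and the 100% control is not disclosed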
Target sequence (Q00G26 whole entry, looked up): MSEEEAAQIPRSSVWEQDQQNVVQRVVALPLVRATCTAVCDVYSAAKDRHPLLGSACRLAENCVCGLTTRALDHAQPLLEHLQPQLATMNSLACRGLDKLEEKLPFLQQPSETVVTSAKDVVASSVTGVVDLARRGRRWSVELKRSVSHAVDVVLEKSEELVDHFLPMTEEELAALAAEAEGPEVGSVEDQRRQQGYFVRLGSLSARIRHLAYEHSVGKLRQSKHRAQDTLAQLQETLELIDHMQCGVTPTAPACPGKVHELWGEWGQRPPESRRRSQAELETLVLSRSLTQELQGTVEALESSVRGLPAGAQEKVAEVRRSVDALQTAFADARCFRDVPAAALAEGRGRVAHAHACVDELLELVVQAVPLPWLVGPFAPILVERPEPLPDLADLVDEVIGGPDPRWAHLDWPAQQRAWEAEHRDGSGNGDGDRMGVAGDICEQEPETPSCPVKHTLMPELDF
Target sequence (Q8WTS1 whole entry, looked up): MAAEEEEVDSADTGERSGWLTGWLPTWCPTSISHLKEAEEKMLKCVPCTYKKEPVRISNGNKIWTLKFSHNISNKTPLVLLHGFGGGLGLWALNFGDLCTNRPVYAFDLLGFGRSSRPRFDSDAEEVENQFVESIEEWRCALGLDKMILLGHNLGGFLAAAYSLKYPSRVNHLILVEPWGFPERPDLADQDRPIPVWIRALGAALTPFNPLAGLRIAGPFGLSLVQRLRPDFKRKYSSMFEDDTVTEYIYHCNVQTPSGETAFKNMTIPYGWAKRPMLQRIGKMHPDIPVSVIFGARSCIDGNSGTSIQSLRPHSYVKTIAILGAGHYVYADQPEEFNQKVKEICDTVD
NTR1 ag = agonists of human NTR1, primary screen, imaging, U2OS cells, beta-arrestin-GFP, high content; Neurotensin receptor type 1 (Homo sapiens), P30989; 0.17% of 330,000 active; activation, % at 20 µM; NTR1-U2OS beta-arrestin-GFP spot imaging, agonist mode; AID 493036, 2011;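 active means activation at or above 40% of the spot to cytoplasm intensity ratio, with at least 20 cells analyzed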;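 further: 0% = DMSO without peptide and 100% = 100 nM NTR1 peptide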
* = called active by the depositor; nt = no result given. Only some compounds are listed: those with a hit (about 1.5% of all), similar ones and a draw of the others.

SMILES	B2AR ag	TLR9-MyD88 block	TLR4-MyD88 BLA	NOD2-RIPK2 inh	ABHD5 PLIN5 PPI	NTR1 ag
C[C@H]1COc2cc(N(C)CCO)ccc2S(=O)(=O)N1	nt	nt	nt	7	1	nt
CCCCCNC(=O)C(c1ccc(-c2ccccc2)cc1)n1c(=O)c(-c2ccccc2)nc2ccccc21 (centres undefined)	nt	nt	nt	6	-3	nt
CCOc1ccccc1-c1c2cc(O)c(=O)cc-2oc2cc(O)c(O)cc12	-247	16	1	13	27*	nt
COc1ccc(NC(=O)C2CCCN(S(=O)(=O)c3ccc(-n4cnnn4)cc3)C2)cc1 (centres undefined)	17	-9	nt	-5	5	0
O=C(Nc1nc(-c2ccco2)c(-c2ccco2)s1)C1CC(=O)N(c2ccc3c(c2)OCCO3)C1 (centres undefined)	3	-12	12	-18	33*	4
Cc1cc(-c2csc(N)n2)c(C)n1Cc1ccco1	29	1	7	-4	23*	0
O=C(O)CCc1nc(-c2ccccc2)c(-c2ccccc2)o1	nt	nt	nt	nt	nt	2
CSCCC(NC(=O)c1ccccc1)C(=O)OCC(=O)Nc1ccc(C)c(Cl)c1 (centres undefined)	-3	4	-20	2	-9	-1
CC12CNCC(C)(CN(C(c3ccccc3)c3ccccc3)C1)C2	90*	1	-21	1	6	16
CCOc1cccc2c1OC(c1cc(OC)c(OC)c(OC)c1)N1N=C(c3ccc(C)o3)CC21 (centres undefined)	-108	3	-22	3	25*	0
Cn1cc(C(=O)c2ccc(Cl)cc2Cl)cc1C(=O)N/N=C(\N)COc1ccc(Cl)cc1	90*	2	nt	-2	12	0
c1ccc(CSc2nnc(-c3ccco3)n2Cc2ccco2)cc1	-1	7	7	-6	4	0
Cc1ccccc1NC(=S)NCc1ccc2c(c1)cc(C)n2C	52*	1	5	-2	-4	4
Cc1oc(=O)c(NC(=O)c2ccccc2)cc1C(=O)c1ccccc1	2	8	1	6	23*	3
C#CCOCCOCCOCCNc1nc(N2CCN(C(=O)CCCCCCCCCCNC(=O)[C@H](CCCCN)n3cc(C[C@@H](C)CC)nn3)CC2)nc(N2CCN(C(=O)CCCCCCCCCCNC(=O)[C@H](CCCN=C(N)N)n3cc(C[C@@H](C)CC)nn3)CC2)n1	42*	34*	nt	73*	63*	1
COc1ccc(NC(=O)Cn2c([N+](=O)[O-])cnc2C)c(OC)c1	nt	-1	nt	8	-5	nt
COC(=O)C1=C(C)NC(=S)NC1c1ccc(-c2cccc(Cl)c2)o1 (centres undefined)	51*	-9	2	4	-1	4
Cc1ccccc1-c1csc(C(O)c2ccccc2)n1 (centres undefined)	nt	nt	nt	2	-6	nt
COc1ccc(NC(=O)c2cc(OC)c(OC)c(OC)c2Br)cc1OC	-4	1	0	-3	-1	-1
CN1C(=O)C(=O)/C(=C(/O)c2ccc(Br)cc2)C1c1ccc(Cl)cc1 (centres undefined)	9	-6	nt	5	-6	1
C=CCN1C(=O)/C(=C/C(=O)OC)S/C1=N\NC(=O)c1ccccc1	3	nt	nt	9	23*	10
CCOc1ccc(N2C(=O)CC(Sc3nnnn3-c3ccccc3)C2=O)cc1 (centres undefined)	16	-3	-6	16	27*	nt
Cc1ccc(C(=O)c2no[n+]([O-])c2C(=O)c2ccc(C)cc2)cc1	42*	-7	-14	-2	0	8
COc1cc2oc3ccc(C#Cc4ccccn4)cc3c(=O)c2cc1OC	71*	-10	nt	-1	-1	7
Oc1ccc(Br)cc1/C=N/Nc1nc(N2CCCCC2)nc(N2CCOCC2)n1	nt	nt	-3	nt	nt	16
SMILES	B2AR ag	TLR9-MyD88 block	TLR4-MyD88 BLA	NOD2-RIPK2 inh	ABHD5 PLIN5 PPI	NTR1 ag
O=c1cc2oc3cc(O)c(O)cc3c(-c3ccccc3O)c-2cc1O	-29	-8	nt	8	13	nt
COC(=O)[C@@]12C[C@@H](CC(=O)NCCc3ccccc3OC)C(=O)N(Cc3ccc4c(c3)OCO4)C1=CCC(C)(C)C2	nt	nt	nt	5	1	nt
CC(=O)C1=C(C)NC(SCC(=O)c2cc(Cl)ccc2Cl)=C(C#N)C1c1ccco1 (centres undefined)	10	1	-1	21*	22*	8
CC(=O)n1cc(Nc2ccc([N+](=O)[O-])cc2)c2ccccc21	0	3	3	4	8	1
CC1(C)CC(=O)C=C(c2ccc(-c3cnc4ccccc4c3)cc2)C1=O	nt	5	nt	-5	-9	nt
COC(=O)[C@@]1(Cc2ccc(F)cc2)[C@H]2c3cc(C(=O)N4CCCC4)n(C)c3C[C@H]2CN1C(=O)c1ccccc1	nt	nt	nt	-5	6	nt
CC(=O)c1cc(NC(=O)c2ccccc2)c(=O)oc1C	1	-4	-10	-4	9	0
N#Cc1ccc(-c2cccc3nccn23)cc1	nt	nt	nt	2	10	nt
Cc1ccc(S(=O)(=O)N2C(c3ccccc3)CC(=O)C3CN(S(=O)(=O)c4ccc(Cl)cc4)C(c4ccccc4)CC32)cc1 (centres undefined)	nt	nt	nt	-24	-1	nt
CC(=C/C(=O)O)/C=C/c1ccc([N+](=O)[O-])cc1	52*	-7	0	-9	-4	nt
CC(C)OC1=CC(=O)OC(c2cccc(Cl)c2)C1 (centres undefined)	nt	nt	nt	4	-2	nt
O=C1OC(c2ccc(Cl)cc2)/C(=C(/O)c2ccccc2)C1=O (centres undefined)	-6	16	-3	-3	23*	0
Cc1ccc(N2C(=O)C3C(c4ccccc4)N4CCCN4C3(C)C2=O)cc1 (centres undefined)	44*	-13	-9	-3	-1	-2
COc1ccc(OC)c(S(=O)(=O)NC(=O)C2(C)CCN2C(=O)C2(c3ccc(Cl)cc3)CC2)c1 (centres undefined)	nt	nt	nt	11	10	nt
COc1ccc(OC)c(-c2nnc3n2N=C(c2ccc(OC)c(OCC4CC4)c2)CS3)c1	-1	-5	nt	0	23*	6
N#CC(C#N)=C1C=CC=CN1/C(=C\c1ccccc1)C(=O)c1cccs1	88*	7	-1	15	2	-2
COc1ccc(NC(=S)Nc2ccc3nsnc3c2)cc1	3	14	22	-1	23*	6
CC(=O)NC(Cc1ccccc1)C(=O)Oc1ccc2ccccc2c1 (centres undefined)	20	-1	nt	-2	10	nt
CCOC(=O)N1CCN(Cc2c(F)cccc2Cl)CC1	3	5	2	-10	-1	0
Cc1ccc2nc(SCCC#N)nc(C)c2c1	3	7	-4	-8	-1	0
